Assay outcomes: PubChem, several laboratories
CYP2C19 act: increases human CYP2C19 enzyme activity. recombinant CYP2C19, luciferin-H EGE luminescence; stronger effect = higher value; 0 = fully inhibited enzyme, 1 = untreated enzyme. 96,000 tested, under 10 active. activation factor at 5 µM;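 active means activation factor of at least 2 at 5 µM in the primary screen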;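 further: 0 = wells with 2.5 mM tranylcypromine and 1 = vehicle-only wells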
CYP2C9 inhib: human CYP2C9 inhibition; inhibition, % at 5 µM; P11712; CYP2C9 Supersomes, luciferin-H conversion, luminescence; 20% of 96,000 active;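 active means blocking of liver enzyme CYP2C9 beyond about 50% at 5 µM, limit read from the data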
Target sequence (P11712 whole entry, looked up): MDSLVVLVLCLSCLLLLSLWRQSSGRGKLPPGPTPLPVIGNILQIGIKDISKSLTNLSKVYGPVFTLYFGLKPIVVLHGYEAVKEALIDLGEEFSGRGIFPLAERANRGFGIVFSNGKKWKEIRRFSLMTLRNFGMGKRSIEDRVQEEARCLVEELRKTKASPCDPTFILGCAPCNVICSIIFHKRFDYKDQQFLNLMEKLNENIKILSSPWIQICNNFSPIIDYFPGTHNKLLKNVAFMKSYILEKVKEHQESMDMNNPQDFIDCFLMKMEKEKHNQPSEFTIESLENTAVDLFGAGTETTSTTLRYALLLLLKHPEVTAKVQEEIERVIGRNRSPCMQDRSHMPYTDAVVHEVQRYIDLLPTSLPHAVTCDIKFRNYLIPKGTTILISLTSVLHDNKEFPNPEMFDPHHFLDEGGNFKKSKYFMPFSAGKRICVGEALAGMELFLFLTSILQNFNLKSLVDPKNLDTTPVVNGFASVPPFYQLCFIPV
MRP-1 activ: activates MRP-1; AID 799; H69AR cells + doxorubicin, viability rescue, CellTiter-Glo; 0.61% of 140,000 active; viability increase, % at 10 µM;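 active means viability gain under doxorubicin at or above a set limit, the compound median plus 3 SD, cut at about 4.7% in these data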;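 further: MRP-1 overexpressing cells given doxorubicin 25 µM after compound pretreatment; 18-22 h compound pretreatment then 72 h with doxorubicin before readout; 0% = doxorubicin-only wells and 100% = vehicle-treated cells without doxorubicin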
CYP2C9 act: CYP2C9 (human) activation | P11712 | recombinant CYP2C9, luciferin-H conversion, luminescence; stronger effect = higher value; factor 1 = untreated enzyme, 0 = blocked | activation factor at 5 µM | 1.4% of 96,000 active | AID 1024;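 active means activation factor of 2 or more for CYP2C9 at a 5 µM dose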;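 further: 0 = sulfaphenazole-blocked wells and 1 = vehicle-only wells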
MRP reversal: compounds reversing MRP-mediated drug resistance. differential viability (reversal), % at 10 µM. H69AR cells + 2 uM doxorubicin, CellTiter-Glo, 72 h. AID 602. 0.04% of 85,000 active;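 active means viability drop by adding the cancer drug above about 55%, with treated viability meeting a 40% cutoff, limit read from the data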;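 further: viability without doxorubicin minus viability with 2 µM doxorubicin for each compound; larger differential means the compound sensitizes cells more to doxorubicin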
CYP2C19 inhib: human CYP2C19 inhibition; AID 778; CYP2C19 Supersomes, luciferin-H EGE luminescence, 30 min; 21% of 96,000 active; inhibition, % at 5 µM; P33261;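 active means CYP2C19 inhibition above a set limit at 5 µM in the primary screen, cut at about 50% in these data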;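 further: plate controls were negative control wells for no effect and 2.5 mM tranylcypromine positive control for full effect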
The depositor's hits bear a star; . = no result given. Compounds with a hit are over-represented: about 21% of the library has one in this group of screens.

SMILES	CYP2C19 act	CYP2C9 inhib	MRP-1 activ	CYP2C9 act	MRP reversal	CYP2C19 inhib
O=C(N/C(=C/c1cccnc1)C(=O)N1CCOCC1)c1ccccc1Br	.	.	0.4	.	.	.
Cc1ccc(C)c(OCCOCCN2CC(C)OC(C)C2)c1C (stereo not drawn)	0.7	0.1	-3.8	1	3.3	34.0
O=C(COc1ncnc2ccccc12)N1CCN(S(=O)(=O)c2ccc(Cl)cc2)CC1	0.9	32.8	-1.0	0.7	-1.6	9.6
CCCCOCCCNC(=O)Cc1ccccc1OC	0.3	-1.1	0.3	1	8.4	73.0*
COc1ccc(N=C2C(=Nc3ccc(OC)cc3)N(c3ccc(OC)cc3)C(=S)N2C)cc1	0.3	52.6*	0.4	0.5	.	68.1*
CCC1SC(=NC(=O)c2ccc(Cl)c(Cl)c2)NC1=O (stereo not drawn)	1	57.5*	-1.1	0.4	-0.2	-3.2
O=C(NCc1ccc(Cl)cc1)C1C2C=CC3(CN(Cc4cccnc4)C(=O)C13)O2 (stereo not drawn)	0.7	53.2*	0.6	0.5	10.0	29.5
COc1ccc(/C=N/NC(=O)c2cc(-c3ccc(C)cc3C)nc3ccccc23)cc1COC(C)=O	0.5	74.4*	-3.4	0.3	.	47.4
COc1ccccc1CNC(=O)N[C@@H](Cc1ccccc1)C(=O)O	0.3	21.4	-1.2	0.8	29.9	70.4*
COc1ccc(C(=O)NCC(=O)OCC(=O)Nc2cc(OC)ccc2OC)cc1	0.3	49.3	0.3	0.5	.	70.6*
O=C(CCS(=O)(=O)c1cccc2nonc12)N1CCN(c2ccc(F)cc2)CC1	0.5	-103.4	-3.2	2*	-8.2	49.4
CCc1ccccc1NC1=NCC(=O)N1Cc1ccc2c(c1)OCO2	.	.	-2.3	.	-2.6	.
Cc1ccc(NC(=O)COC(=O)CNC(=O)c2cccc([N+](=O)[O-])c2)cc1S(=O)(=O)N1CCCCCC1	.	.	-1.1	.	.	.
Cc1ccc(N2C(=O)[C@@H]3[C@H](C2=O)[C@H]2C=CC=NN2[C@@H]3C(=O)Nc2ccc(Cl)cc2)cc1	0.9	33.4	-3.7	0.7	3.5	8.9
Cc1ccc(C)c(NC(=S)NNC(=O)c2csc(C(C)C)c2)c1	.	.	-3.8	.	-14.2	.
Nc1ncnc2nc(Sc3ccc(Cl)cc3)[nH]c12	0.8	27.3	-1.6	0.7	-37.9	22.2
CNC(=O)c1sccc1S(=O)(=O)Cc1c(Cl)cccc1Cl	0.1	53.7*	1.1	0.5	9.6	87.3*
COc1ccc(S(=O)(=O)N2CCSC2c2ccc(OC)c(OC)c2)cc1 (stereo not drawn)	0.4	-96.5	0.6	2*	2.8	63.4*
CCc1nn(C(C)C(=O)N2CCN(Cc3ccccc3)CC2)c(=O)c2cc3occc3n12 (stereo not drawn)	0.3	67.3*	-3.6	0.3	.	66.3*
C=CCn1c(-c2cc(Cl)ccc2OC)n[nH]c1=S	0.2	50.2*	-3.0	0.5	12.9	82.2*
COc1ccc(-n2c(SCC(=O)NNC(=O)c3ccccc3C)nnc2-c2ccncc2)cc1	0.8	28.9	-2.8	0.7	.	17.3
C=CCOC(=O)C1=C(C)NC(C)=C(C(=O)OCC=C)C1/C=C/c1ccccc1	.	.	-2.9	.	.	.
CCn1c(COc2cccc3ccccc23)nnc1SCC(N)=O	1.1	-74.7	-0.6	1.7	-2.4	-6.7
Cc1ccccc1C1=NC(C(F)(F)F)(C(F)(F)F)c2c(n(C)c(=O)n(C)c2=O)N1	.	.	-1.7	.	.	.
O=C(Cn1[nH]c(=O)c2ccccc2c1=O)NCc1cccnc1	0.9	63.2*	2.2	0.4	2.5	11.2
SMILES	CYP2C19 act	CYP2C9 inhib	MRP-1 activ	CYP2C9 act	MRP reversal	CYP2C19 inhib
O=c1cc(O)c2c(=O)n(-c3ccccc3)c3c(c2o1)CCCCCC3	.	.	-2.8	.	.	.
COc1cccc(NC(=O)Cn2nnc(-c3ccccc3N)n2)c1	0.5	37.4	-4.3	0.6	-2.8	51.9*
CCOc1cccc(-c2nnc3sc(C4CCCCC4)nn23)c1	0.1	43.4	-2.4	0.6	9.0	94.1*
COC(=O)[C@H](Cc1ccccc1)NC(=O)NCc1cccs1	0.4	19.8	-1.2	0.8	5.4	62.9*
C[N+]12CCCCC1C(COC(=O)c1ccc3c(c1)OCO3)CCC2 (stereo not drawn)	0.9	-28.6	-2.1	1.3	-12.2	7.0
Cn1nnc(-c2ccc(OCc3ccccc3F)cc2)n1	0.3	20.2	-0.1	0.8	10.4	66.2*
Cc1ccc(C)c(N2CCN(C(=O)c3ccc(Cn4c(=O)[nH]c5ccccc5c4=O)cc3)CC2)c1	0.3	74.9*	-5.3	0.3	-5.6	70.3*
N#Cc1nc(-c2ccco2)oc1NCc1cccnc1	0.6	14.7	-2.0	0.9	2.6	37.3
CC(=O)NCCc1nc2ccccc2n1Cc1ccc(C)cc1	0.3	42.0	-1.9	0.6	6.2	68.8*
O=C(Cn1cccc1C(=O)c1ccccc1)NCc1cccs1	0.3	1.5	-1.1	1	-4.5	73.2*
O=C1CCCC(=O)C1=C1SCCCS1	.	.	2.5	.	.	.
O=C(c1cccs1)N1CCN(CCc2ccccc2)CC1	0.2	42.8	-0.2	0.6	16.6	79.3*
Nc1nc2ccc(S(=O)(=O)N3CCCCC3)cc2s1	0.7	-46.1	-5.2	1.5	-0.2	30.6
COc1ccc(-c2nc(-c3ccccc3)c(-c3cc([N+](=O)[O-])ccc3C)[nH]2)cc1O	0.2	73.7*	-3.1	0.3	-13.7	77.1*
Cc1c(O)ccc(-c2[nH]ncc2-c2nc3ccccc3s2)c1O	0.1	68.7*	2.1	0.3	5.0	86.8*
O=C(c1cccs1)N1CCOCC1	1.1	1.8	-2.0	1	-0.9	-5.2
COc1cccc(C(=O)c2c[nH]c(C(=O)NCc3cccs3)c2)c1	0.9	19.4	-1.2	0.8	.	6.8
COC(=O)[C@@]1(Cc2ccc(OC)cc2)[C@H]2c3cc(C(=O)N(C)C)n(CCc4ccc(OC)c(Br)c4)c3C[C@H]2CN1C(=O)c1ccccc1	.	.	-4.3	.	.	.
O=C(CN1CCCCC1)Nc1ccc(NC(=O)c2ccc(Cl)cc2)cc1Cl	0.8	15.9	1.4	0.8	.	17.9
Cc1cc(C(=O)N[C@H](c2ccccc2)[C@@]2(C)C[C@@H]2[C@@H](C)C(=O)Nc2ccc3ccccc3c2)n(C)n1	.	.	-4.4	.	.	.
Cc1onc(-c2c(F)cccc2Cl)c1C(=O)NC1CCSC1=O (stereo not drawn)	0.2	64.8*	4.6	0.4	2.5	81.5*
N#C/C(=N\Nc1ccc(S(=O)(=O)N2CCCCC2)cc1)C(N)=S	.	.	-2.0	.	.	.
CCCCNC(C(=O)Nc1ccc([N+](=O)[O-])cc1Br)c1ccccc1 (stereo not drawn)	.	.	-0.2	.	.	.
CCCC(C)C(=O)Nc1ccc(Cl)cn1 (stereo not drawn)	0.5	14.0	-3.5	0.9	-8.8	53.2*
COc1cc(CSc2ncn[nH]2)c(OC)cc1CSc1ncn[nH]1	0.4	-2.3	2.4	1	3.2	62.3*
CCOC(=O)Cn1c(=O)c2c(nc3n2CCCCN3c2ccc(C)cc2)n(C)c1=O	1	2.1	-1.5	1	0.1	-2.1
